The text below walks through data of PubChem BioAssay (NCATS).

Each structure is given as a SMILES string. Records with an inconclusive call do not appear. A call without a number means that no potency is given here. A number with no mark means an inactive call. Activity calls are given as the source filed them. The call rests on the fitted dose curve; in most records, active means well fitted cell-killing curve with a large enough effect; inconclusive means small, poorly fitted or top-dose-only effect, or effect the other way; inactive means flat fitted curve, though single readings scatter. *1 amine or outer side, *2 acyl side, *3 side chain or, on linkers, in order; H or OH if unused. Where a SMILES comes first, the peptide text is derived from it. [ ]: non-standard residue; d: D form. X4 = CC(C)=CCc1cc(C(O)C(N[*:1])C(=O)[*:2])ccc1O

The subject of the test is Es-2. Nature of the test: Primary qHTS to identify gynecologic anti-cancer compounds using libraries of approved drugs and bioactive compounds (AID 1345084). Further: nearly all actives have a fitted effect of over 55% in size. Particulars: Gynecologic cancer cell panel viability, ATPlite luminescence, 48 h; series mostly up to 57.5 µM. The method, boiled down:
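Five-concentration response, 48 h; readout is ATP-driven luciferase luminescence.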
For orientation: Quantitative high-throughput screening tests each substance at several concentrations.
As for `CN(C)CC1CCOC1(c1ccccc1)c1ccccc1` (centres undefined), the Potency result was “inactive”.

Consider `O=C(OC1C=C(CO)C2C(OC3OC(CO)C(O)C(O)C3O)OC=CC12)c1ccc(O)cc1` (centres undefined), for which the Potency result is “inactive”. As for `CC1(C)CC[C@]2(C(=O)OC3OC(CO)C(O)C(O)C3O)CC[C@]3(C)C(=CCC4[C@@]5(C)CC[C@H](OC6OC(C(=O)O)C(O)C(OC7OC(CO)C(O)C(O)C7O)C6O)C(C)(C)C5CC[C@]43C)C2C1` (some centres undefined), the activity change, negative = cytotoxicity is -1.41% [at 11.6 µM]. Same read-out and setting: with `CC(C)=CCc1cc(C(O)C2NC(=O)CNC(=O)C(Cc3c[nH]c4ccccc34)NC(=O)C3CCCN3C(=O)CNC(=O)C(C(C)C)NC(=O)CNC2=O)ccc1O` (centres undefined) (cyclo(G[X4]GVGPW); configuration not given here) the figure was 0.641% [at 11.6 µM].

Consider `COc1ccc(CCO[C@@H]2CCCC[C@H]2N2CC[C@@H](O)C2)cc1OC`, for which the Potency result was “inactive”. Still for that read-out and setting: with `COC(=O)C1=CO[C@@H](O[C@@H]2O[C@H](CO)[C@@H](O)[C@H](O)[C@H]2O)[C@@H]2C(COC(C)=O)=C[C@H](O)[C@H]12` the entry was “inactive”; with `CC12CCC(OC3OC(CO)C(O)C(OC4OC(CO)C(O)C(O)C4O)C3O)CC1=CCC1C2CCC2(C)/C(=C3/COC(=O)C3)CCC12O` (centres undefined), “inactive”; with `C/C1=C\[C@H]2OC(=O)[C@@H](C)[C@@H]2CC/C(C(=O)O)=C/CC1`, “inactive”. Still for that read-out and setting: with `CC12CCC(OC3OC(CO)C(O)C(OC4OC(CO)C(O)C(O)C4O)C3O)CC1CCC1C2CCC2(C)/C(=C3/COC(=O)C3)CCC12O` (centres undefined) the entry was “inactive”.

Take `CC1(C)CCC[C@@]2(C)C1[C@H](OC(=O)/C=C/C=C/C(=O)O)C=C1COC(=O)[C@@]12O` (some centres undefined): the Potency entry is “inactive”.

With `CO/N=C(/C(=O)N[C@@H]1C(=O)N2C(C(=O)O)=C(Cn3ccc(=N)n3CCO)CS[C@H]12)c1csc(N)n1`, the Potency result is “inactive”. Same read-out and setting: with `CC(C)=CCC[C@](C)(O)[C@H]1CC[C@]2(C)[C@@H]1[C@H](O)CC1[C@@]3(C)CC[C@H](O)C(C)(C)[C@@H]3[C@@H](O[C@@H]3O[C@H](CO)[C@@H](O)[C@H](O)[C@H]3O[C@@H]3O[C@H](CO)[C@@H](O)[C@H](O)[C@H]3O)C[C@]12C` (some centres undefined) the entry was “inactive”. With `C[C@@H]1O[C@@H](O[C@H]2[C@H](OC(=O)[C@]34CCC(C)(C)C[C@H]3C3=CCC5[C@@]6(C)C[C@H](O)[C@H](O[C@@H]7O[C@H](CO)[C@@H](O)[C@H](O)[C@H]7O)[C@@](C)(CO)C6[C@H](O)C[C@@]5(C)[C@]3(C)CC4)OC[C@H](O)[C@@H]2O)[C@H](O)[C@H](O)[C@H]1O[C@@H]1OC[C@@H](O)[C@H](O[C@@H]2OC[C@](O)(CO)[C@H]2O)[C@H]1O` (some centres undefined), the activity change, negative = cytotoxicity is 6.38% [at 6.55 µM]. Consider `CC(=O)OC1C(O)CC2(C)C(CCC(C)C23Cc2c(O)cc(CO)c(C=O)c2O3)C1(C)C` (centres undefined), for which the Potency result is “inactive”. On the same count and under the same terms, for `C/C(=C\CCC(C)CCO)C(=O)OC1(C)CCC2C(C(=O)O)=COC(OC3OC(CO)C(O)C(O)C3O)C21` (centres undefined) the value was “inactive”; for `NC1(C(=O)NC(CCO)c2ccc(Cl)cc2)CCN(c2ncnc3[nH]ccc23)CC1` (centres undefined), “inactive”. Still for that read-out and setting: for `CC1(C)CCCC2(C)C(C(=O)O)=CCC12` (centres undefined) the value was “inactive”. With `CCC(C)/C=C(C)/C=C/c1cc2c(cn1)C(=O)C(C)(OC(C)=O)C(O)=C2Cl` (centres undefined), the Potency entry is “inactive”.

Consider `O=S(=O)(Nc1ccccn1)c1ccc(N=Cc2c(O)[nH]c3ccc4ncsc4c23)cc1`, for which the activity change, negative = cytotoxicity is -0.0602% [at 11.6 µM]. Turning to `CC(O)/C=C/C1(O)C(C)C(O[C@@H]2O[C@H](CO)[C@@H](O)[C@H](O)[C@H]2O)C(O)CC1(C)C` (some centres undefined), the Potency result was “inactive”. For `C[C@@H]1O[C@@H](O[C@H]2[C@H](OC(=O)[C@]34CCC(C)(C)C[C@H]3C3=CCC5[C@@]6(C)CC[C@H](O[C@@H]7O[C@H](C(=O)O)[C@@H](O)[C@H](O)[C@H]7O[C@@H]7O[C@H](CO)[C@H](O)[C@H](O)[C@H]7O)[C@@](C)(C=O)C6CC[C@@]5(C)[C@]3(C)C[C@H]4O)O[C@H](C)[C@H](O[C@@H]3O[C@H](C)[C@H](O)[C@H](O)[C@H]3O)[C@@H]2O)[C@H](O)[C@H](O)[C@H]1O[C@@H]1OC[C@@H](O)[C@H](O[C@@H]2O[C@H](CO)[C@@H](O)[C@H](O)[C@H]2O)[C@H]1O` (some centres undefined), the activity change, negative = cytotoxicity is 0.809% [at 6.55 µM].

`COC(=O)C12CCC(C)C(C)C1C1=CCC3C4(C)CCC(OC(C)=O)C(C)(C)C4CCC3(C)C1(C)CC2` (centres undefined): the Potency entry was “inactive”. In the case of `C=C1C(=O)O[C@H](CCC)[C@H]1C(=O)O`, the Potency result was “inactive”.

Regarding `CCOc1cc(CC(=O)NC(CC(C)C)c2ccccc2N2CCCCC2)ccc1C(=O)O` (centres undefined), the Potency entry was “inactive”. Consider `COC1=CC(=O)CC(C)C12Oc1cc(OC)cc(O)c1C2=O` (centres undefined), for which the Potency result is “inactive”. Take `O=C1CCC(=O)N(O)CCCCCNC(=O)CCC(=O)N(O)CCOCCNC(=O)CCC(=O)N(O)CCCCCN1`: the Potency result is “inactive”. Same read-out and setting: with `CCc1ccc(Cc2ccc3c(c2)[C@]2(OC3)O[C@H](CO)[C@@H](O)[C@H](O)[C@H]2O)cc1` the entry was “inactive”; with `C=C(C(=O)O)C1CCC2(C)CCC(O)C(=C)C2C1` (centres undefined), “inactive”.

As to `C=C(C)C1CCC2(C(=O)O[C@@H]3O[C@H](CO[C@@H]4O[C@H](CO)[C@@H](O)[C@H](O)[C@H]4O)[C@@H](O)[C@H](O[C@@H]4O[C@@H](C)[C@H](O)[C@@H](O)[C@H]4O)[C@H]3O)CCC3(C(=O)O)C(CCC4C5(C)CCC(O)C(C)(C)C5CCC43C)C12` (some centres undefined), the activity change, negative = cytotoxicity was 1.26% [at 11.6 µM].

Take `CC(NC(=O)C(O)C(C)C)C(=O)NC1C(=O)N(C)CCc2ccccc21` (centres undefined): the Potency entry is “inactive”.

On to `CNC(C)C(=O)NC(C(=O)N1CCCC1c1nc(C(=O)c2ccc(F)cc2)cs1)C1CCCCC1` (centres undefined), for which the Potency entry was “inactive”. Turning to `CC(=O)O[C@@H]1[C@H](O)[C@@H](O[C@@H]2O[C@@H](C)[C@H](O[C@@H]3OC[C@@H](O)[C@H](O[C@@H]4OC[C@@H](O)[C@H](O)[C@H]4O)[C@H]3O)[C@@H](O[C@@H]3O[C@H](CO)[C@@H](O)[C@H](O)[C@H]3O)[C@H]2O)[C@H](OC(=O)[C@]23CCC(C)(C)C[C@H]2C2=CCC4[C@@]5(C)CC[C@H](O[C@@H]6O[C@H](C(=O)O)[C@@H](O)[C@H](O[C@@H]7OC[C@@H](O)[C@H](O)[C@H]7O)[C@H]6O[C@@H]6O[C@H](CO)[C@H](O)[C@H](O)[C@H]6O)[C@@](C)(C=O)C5CC[C@@]4(C)[C@]2(C)CC3)O[C@@H]1C` (some centres undefined), the activity change, negative = cytotoxicity was -2.98% [at 6.55 µM]. As for `CCN(Cc1cccnc1)C(=O)CN(c1ccc(OC)nc1)S(=O)(=O)c1ccccc1C`, the Potency entry is “inactive”.

On to `COc1ccc(CN2C(=O)C(=O)c3cc(S(=O)(=O)N4CCC[C@H]4COc4cccnc4)ccc32)cc1`, for which the Potency result was “inactive”. Regarding `CC1=CC(=O)[C@]2(O[C@@H]3O[C@@H](C)[C@H](O)[C@@H](O)[C@H]3OC(=O)/C=C/c3ccccc3)C=CO[C@@H](O[C@@H]3O[C@H](CO)[C@@H](O)[C@H](O)[C@H]3O)[C@H]12`, the Potency entry is “inactive”. On to `O=C(O)c1ccccc1NC(=O)N1CCC(c2ccccc2C(F)(F)F)CC1`, for which the Potency entry was “inactive”. On to `Nc1nc2c(ncn2[C@@H]2O[C@H](CO)[C@@H](O)[C@H]2O)c(=O)[nH]1`, for which the Potency entry is “inactive”. As for `C/C1=C\C[C@]2(C)C(=O)C(O)=C([C@H](C)CO)[C@H]2C/C=C(\C)[C@@H](O)CC/C(C)=C/CC1`, the Potency entry was “inactive”. The same measure, in the same setting: for `C[C@]12C[C@@H](O)[C@@H]3C[C@@]1(O[C@@H]1O[C@H](CO)[C@@H](O)[C@H](O)[C@H]1O)[C@]3(COC(=O)c1ccccc1)C(=O)O2` the value was “inactive”.
